Hit rate of the full screen: of about 38,000 compounds, about 1,200 (3.2%) showed an effect of 50% or more. The median lay at about -58%. For the sample, strong results were picked, then their nearest neighbours and some compounds at random.
Test system: Plasmodium falciparum
Assay: Calibr Malaria Delayed Death Assay SOP
Assay type: functional, organism-based
Set-up: scale not given: in the data most compounds retested in dose-response had high values
Conditions: concentration 4.99e-06 (unit not given; other assays of the set use mol/L)

First: Cn1[nH]c(Br)c2/c(=N\CCN)ncnc1-2
Second: Cc1nc(C)n(CC2CCCCN2c2ncnc3ccsc23)n1 (centres undefined)
The “Percent Effect” value of the first is lower: -80.01% for the first, -49.26% for the second.

Going from `CN(C(=O)CSc1ccccn1)C1CCCN(CCc2ccccc2)C1` (centres undefined) to `CN(C(=O)CCc1ccncc1)C1CCCN(CCc2ccccc2)C1` (centres undefined), the “Percent Effect” value falls from -11.51% to -32.08%.

Compared with `CCn1ccnc1CN(C)C1CCCN(CCc2ccccc2)C1` (centres undefined), `CN(Cc1nnc(C2CC2)n1C)C1CCN(CCc2ccccc2)C1` (centres undefined) is lower in “Percent Effect” value: 76.22% for the first, -85.28% for the second.

Going from `CN(C(=O)c1cccnc1)C1CCCN(CCc2ccccc2)C1` (centres undefined) to `O=C(NCc1ccccc1)NCC1CCN(Cc2ccsc2)CC1`, the “Percent Effect” value rises from -66.95% to -54.93%.

Compared with `O=C(NCCOc1ccc(Cl)cn1)NCCc1ccccn1`, `Cc1ccc(C)c(S(=O)(=O)NCCOc2ccc3nnc(C)n3n2)c1` is higher in “Percent Effect” value: -11.42% for the first, -6.832% for the second.

First: O=c1cc2c(nn1CN1CCSCC1)CCC2
Second: O=C(C1CCC1)N1CCC(=O)N(C2CC2)Cc2cc(F)ccc21
The “Percent Effect” value of the first is higher: -0.0745% for the first, -6.345% for the second.

First: CN(C)C1CCCN(C(=O)NCCc2cc(F)ccc2F)C1 (centres undefined)
Second: Nc1nc(CC(=O)N2CCCC(CCc3cccc(F)c3)C2)cc(=O)[nH]1 (centres undefined)
The “Percent Effect” value of the first is lower: -83% for the first, -43.06% for the second.

Compared with `CC(=O)N1CC(C)CN(C(=O)c2cnccn2)c2ccccc21` (centres undefined), `CC(=O)c1cn(CCC(=O)Nc2c3c(nn2C)CSC3)c2ccccc12` is higher in “Percent Effect” value: -30.69% for the first, 26.69% for the second.

First: Cn1nccc1NC(=O)c1cccc(CN2C[C@H]3CC[C@@H](C2)N3)c1
Second: Fc1cccc(CN2CCN(Cc3cscn3)CC2)c1
The “Percent Effect” value of the first is lower: -132.7% for the first, -54.95% for the second.

Going from `CCCc1ccc(CN2CCC3(CC2)CNC(=O)C3)o1` to `CSc1ccc(OCCN2CCNC(=O)CC2)cc1`, the “Percent Effect” value falls from 20.41% to -70.99%.

First: CC(C)n1nc(CN2CCCC2)c2c1CN(CC1CC1)CC2.O=C(O)C(F)(F)F.O=C(O)C(F)(F)F
Second: Cn1nc(CN2CCCC2)c2c1CN(CC1CC1)CC2.O=C(O)C(F)(F)F.O=C(O)C(F)(F)F
The “Percent Effect” value of the first is higher: 54% for the first, -21.27% for the second.

Compared with `CC(C)n1nc(CN(C)C)c2c1CN(CC1CC1)CC2.O=C(O)C(F)(F)F.O=C(O)C(F)(F)F`, `Cc1ccc(N2CC[C@H]3CO[C@H](CN(C)Cc4ccco4)[C@H]3C2)nn1.O=C(O)C(F)(F)F.O=C(O)C(F)(F)F` is higher in “Percent Effect” value: -96.94% for the first, -41.04% for the second.

First: Cc1noc(C)c1CN1CC[C@H]2OCC[C@@]2(C(=O)NC2CCCC2)C1.O=C(O)C(F)(F)F
Second: O=C(O)C(F)(F)F.O=C(c1ccccn1)N1C[C@H]2CCC[C@@]2(COCC2CCOCC2)C1
The “Percent Effect” value of the first is higher: 8.677% for the first, -43.42% for the second.

Compared with `CO[C@H]1CNC[C@@H]1NC(=O)c1cc(C)nc2c(C)c(C)ccc12`, `CO[C@H]1CNC[C@@H]1NC(=O)c1cc(C)nc2c(C)cc(C)cc12` is higher in “Percent Effect” value: -1.359% for the first, 73.93% for the second.

First: Cc1cc(C)c2nc(C)cc(C(=O)NC(C)c3nnn[nH]3)c2c1 (centres undefined)
Second: Cc1cccc(-n2c(C)cc(=O)[nH]c2=O)c1C
The “Percent Effect” value of the first is higher: -3.579% for the first, -21.52% for the second.

First: CCc1cnc(N2C[C@@H]3[C@@H](C(=O)N(C)C)CCS(=O)(=O)[C@@H]3C2)nc1
Second: Cc1ccc(CN2CC[C@H]3CO[C@H](CN(C)C)[C@H]3C2)o1
The “Percent Effect” value of the first is lower: -56.54% for the first, -9.526% for the second.

Compared with `Cc1cc(C(=O)N2CCn3cc(CN(C)C)nc3C2)no1`, `Cc1cccc(N2CCN(C(=O)CNCCn3cc(C)cn3)CC2)c1` is lower in “Percent Effect” value: -39.89% for the first, -74.29% for the second.

Going from `Cc1noc(C)c1C(=O)NCC(c1ccsc1)N(C)C` (centres undefined) to `Cc1noc(C(C)C)c1C(=O)NCC(c1ccsc1)N(C)C` (centres undefined), the “Percent Effect” value rises from -8.165% to 17.17%.

First: Cc1cc(C(O)CCNS(=O)(=O)c2ccc(Cl)s2)c(C)o1 (centres undefined)
Second: Cc1cc(CN2CCC(CNS(=O)(=O)c3ccc(Br)s3)CC2)c(C)o1
The “Percent Effect” value of the first is lower: -41.19% for the first, 91.4% for the second.

Compared with `Cc1cc(CN2CCC(CNS(=O)(=O)c3ccc(C)s3)CC2)c(C)o1`, `Cc1cc(CN2CCC(CNS(=O)(=O)c3c(C)noc3C)CC2)c(C)o1` is lower in “Percent Effect” value: 87.35% for the first, 26.64% for the second.

Going from `O=S(=O)(NCC(O)c1ccoc1)c1ccc(Br)s1` (centres undefined) to `Cc1ccc(S(=O)(=O)NCCc2ccoc2)s1`, the “Percent Effect” value rises from -179.3% to -129%.

First: O=C(c1c[nH]nn1)N1CCCC1C1CCCCC1 (centres undefined)
Second: CC(=O)N(Cc1noc(C)n1)C1CCN(CC2CCCC2)C1 (centres undefined)
The “Percent Effect” value of the first is higher: 48.49% for the first, -72.7% for the second.

Compared with `CCNc1ccnc(NC2CCN(CC(N)=O)CC2)n1`, `N#Cc1cc(Br)ccc1NC1CCN(CC(N)=O)CC1` is higher in “Percent Effect” value: -56.83% for the first, 19.71% for the second.

Compared with `CC1CCN(CCCNC(=O)c2ccc(N(C)S(C)(=O)=O)cc2Cl)CC1`, `COc1ccc(CN2CCC(C(N)=O)CC2)cc1SC(F)(F)F` is higher in “Percent Effect” value: -35.22% for the first, 63.84% for the second.

Compared with `Fc1ccc(CC2CCN(Cc3cscn3)CC2)cc1`, `Fc1ccc(CC2CCN(Cc3nccs3)CC2)cc1` is lower in “Percent Effect” value: 50.2% for the first, 0.00383% for the second.

Compared with `CC(C)c1n[nH]c(C2CN(C(=O)c3cc(C(N)=O)cs3)CCO2)n1` (centres undefined), `COc1cc(Cl)c(CN2CCC(C(N)=O)C2)cc1Cl` (centres undefined) is higher in “Percent Effect” value: -7.804% for the first, 3.59% for the second.

Compared with `CN(C)c1ncccc1CNc1snc(Cl)c1C#N`, `COc1ccc(Cl)cc1-c1nc(N)nc(N(C)C)n1` is lower in “Percent Effect” value: -8.92% for the first, -104.8% for the second.

First: Cc1cccc(N2CC[C@H]3[C@H](CO[C@@H]3CN(C)Cc3ccco3)C2)n1.O=C(O)C(F)(F)F.O=C(O)C(F)(F)F
Second: Cc1ccc(CN2CC[C@H]3CO[C@H](CN(C)Cc4ccco4)[C@H]3C2)s1.O=C(O)C(F)(F)F.O=C(O)C(F)(F)F
The “Percent Effect” value of the first is lower: 3.761% for the first, 57.63% for the second.

Going from `O=C(O)C(F)(F)F.O=C(O)C(F)(F)F.c1cc(CN2CC[C@H]3CO[C@H](CN4CCOCC4)[C@H]3C2)cs1` to `CN1CCN(C[C@@H]2OC[C@H]3CN(Cc4ccsc4)CC[C@H]32)CC1.O=C(O)C(F)(F)F.O=C(O)C(F)(F)F.O=C(O)C(F)(F)F`, the “Percent Effect” value rises from -2.124% to 7.397%.

First: O=C(NC[C@H]1OC[C@@H]2CCN(Cc3ccco3)C[C@@H]21)c1ccsc1.O=C(O)C(F)(F)F
Second: CN(Cc1ccco1)C[C@H]1OC[C@@H]2CCN(Cc3ccsc3)C[C@@H]21.O=C(O)C(F)(F)F.O=C(O)C(F)(F)F
The “Percent Effect” value of the first is lower: -100.7% for the first, 65.82% for the second.

Going from `O=C(O)C(F)(F)F.O=C(O)C(F)(F)F.c1cnc(NC[C@H]2OC[C@@H]3CCN(Cc4ccsc4)C[C@@H]32)nc1` to `CN(Cc1ccco1)C[C@@H]1OC[C@H]2CN(Cc3nccs3)CC[C@H]21.O=C(O)C(F)(F)F.O=C(O)C(F)(F)F`, the “Percent Effect” value falls from -30.65% to -54.97%.

Going from `CN1CCN(C[C@H]2OC[C@@H]3CCN(Cc4ccsc4)C[C@@H]32)CC1` to `CCN(CC1CN(Cc2nc(C3CC3)no2)CCO1)c1cccnn1` (centres undefined), the “Percent Effect” value falls from 77.67% to 72.53%.

Compared with `CSCCC(CO)NC(=O)c1ccc2[nH]/c(=N\S(C)(=O)=O)sc2c1` (centres undefined), `CCC(C)C(=O)N(CC(=O)OC)c1cccc(C)n1` (centres undefined) is higher in “Percent Effect” value: -143.2% for the first, -66.48% for the second.

Going from `COCC(O)CN1CCC(=O)N(CC(=O)C(C)(C)C)Cc2ccccc21` (centres undefined) to `COCCC(=O)N1CCC2(CCCN2Cc2ccccc2)C1` (centres undefined), the “Percent Effect” value falls from 3.723% to -58.21%.

First: Cc1nn(C)c(N2CCOCC2)c1CNCc1cccnc1
Second: CCN(CC1CN(Cc2ncc(C)o2)CCO1)c1cccnn1 (centres undefined)
The “Percent Effect” value of the first is lower: -102.1% for the first, -35.01% for the second.

Going from `COCCNc1cc(C)nn2cnnc12` to `CCN(C(=O)Nc1nncs1)C(C)c1cccc(OC)c1` (centres undefined), the “Percent Effect” value rises from -138.9% to -32.07%.

Going from `CNc1nc2c(s1)C(c1cccc(F)c1F)CC(=O)N2` (centres undefined) to `CC(C)(C)n1ncc2c1NC(=O)CC2c1c(F)cccc1F` (centres undefined), the “Percent Effect” value falls from -75.94% to -175.8%.

First: CC(C)n1[nH]c(=O)c2c1NC(=O)CC2c1ccncc1 (centres undefined)
Second: COc1ccc(C(C)NC(=O)N2CCNC(=O)CC2)cc1F (centres undefined)
The “Percent Effect” value of the first is higher: -11.96% for the first, -89.17% for the second.

Going from `COc1ncccc1CN1C[C@@H]2COC[C@]2(COc2ccccn2)C1.O=C(O)C(F)(F)F.O=C(O)C(F)(F)F.O=C(O)C(F)(F)F` to `Cc1cc(C[C@@H]2CCC[C@H]2NCc2c[nH]nc2-c2ccccc2)on1.O=C(O)CC(O)(CC(=O)O)C(=O)O`, the “Percent Effect” value rises from -20.51% to 55.35%.

Going from `Cc1ccc(C(=O)Cc2c(Cl)nc3n(C)c(=O)n(C)c(=O)n23)cc1` to `CC(C)c1ccc(S(=O)(=O)Cc2nc(N)nc(N(C)C)n2)cc1`, the “Percent Effect” value falls from -11.12% to -42.62%.

Going from `COc1ccc(CN2CCNC(=O)CC2)cc1SC(F)(F)F` to `COc1ccc(CN2CCC(C(N)=O)C2)c(Br)c1OC` (centres undefined), the “Percent Effect” value falls from 74.78% to -101%.

First: OC(CN1CCC(c2ccn[nH]2)CC1)c1ccc(F)cc1F (centres undefined)
Second: CN(C(=O)Nc1cccnc1)C1CCN(c2ccc(Cl)cc2)CC1
The “Percent Effect” value of the first is lower: -72.07% for the first, 4.443% for the second.

Going from `Cc1cc(C[C@@H]2CCC[C@H]2NCc2ccc(C(F)(F)F)cc2)on1.O=C(O)CC(O)(CC(=O)O)C(=O)O` to `Cc1cc(C[C@@H]2COC[C@@H]2NC(=O)Cn2c(=O)oc3ccccc32)on1`, the “Percent Effect” value falls from -14.83% to -110.9%.

First: COc1cccc(-c2n[nH]cc2CNC2CCCN(C)C2)c1 (centres undefined)
Second: COc1cccc(-c2n[nH]cc2CNC2CCC(O)CC2)c1.Cl (centres undefined)
The “Percent Effect” value of the first is lower: -88.31% for the first, -76.02% for the second.

Going from `Cc1cc(C)n(CC2CCCN2CC(=O)N(C)CCC#N)n1` (centres undefined) to `CCN(CC1CN(Cc2c(C)noc2C)CCO1)c1cccnn1` (centres undefined), the “Percent Effect” value falls from -49.25% to -53.53%.

Compared with `CCNC(=O)Cc1ccc(-c2cccc3c2CCNC3)cc1`, `CN(CC(=O)Nc1cccc(F)c1)Cc1nc(N)nc(N(C)C)n1` is lower in “Percent Effect” value: -6.885% for the first, -117.7% for the second.

Going from `COc1ccccc1CCN(C)Cc1nc(N)nc(N(C)C)n1` to `COc1ccccc1CC(C)N(C)CCS(C)(=O)=O` (centres undefined), the “Percent Effect” value falls from 69.03% to -4.563%.
